# From PubChem
# RAD52 anneal inh: blocks human RAD52 DNA annealing. recombinant RAD52 DNA annealing, FRET fluorescence. P43351. 360,000 compounds, 0.46% hits. inhibition, % at 18.7 µM. AID 651710;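 active = every replicate showing at least 50% inhibition; inconclusive = mean inhibition at least 50% but not in every replicate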
# FGF22 binding-1: shifts melting point of recombinant human FGF22 | recombinant FGF22 thermal shift, SYPRO orange fluorescence; percent of sucrose octasulfate shift, DMSO zero | Q9HCT0 | 340,000 compounds, 1.5% hits | activity (Tm shift, normalised), % at 9.99 µM;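 active = mean Tm shift, scaled 0 neutral to 100 positive control, at about 1.3% or above, every replicate too, limit read from the data; inconclusive = no clear call, values can overlap the other calls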
# Target sequence (Q9HCT0 whole entry, looked up): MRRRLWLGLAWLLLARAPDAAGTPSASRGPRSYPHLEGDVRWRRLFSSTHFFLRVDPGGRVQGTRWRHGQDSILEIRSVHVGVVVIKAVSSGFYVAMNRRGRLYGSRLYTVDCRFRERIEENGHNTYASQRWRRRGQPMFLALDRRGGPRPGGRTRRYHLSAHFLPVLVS
# DENV2 CPE rescue: DENV2-induced cell death inhibition. 350,000 compounds, 1.7% hits. DENV2-infected cells, cytopathic effect rescue, plate reader. CPE inhibition, % at 9.99 µM; in the data active = CPE inhibition above about 20%, passing the limit was not always enough; inconclusive = no clear call, values can overlap the other calls; tested in BHK-21 cells;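 also: 0% = median of neutral control wells and 100% = median of positive control wells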
# ERAP1 inh: ERAP1 (human) enzyme inhibition; Q9NZ08; recombinant ERAP1, Leu-AMC fluorescence, 60 min; inhibition, % at 10.7 µM; 340,000 compounds, 0.15% hits; AID 652197;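 active = mean replicate inhibition of at least 30%, or all replicates individually reaching that 30% level; inactive = mean below 30% and not every replicate reaching it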;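 also: 0% = neutral control wells and 100% = L-leucinethiol positive control wells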
# MLL AF4-AF9 inh: blocks AF4 peptide binding to human AF9. P42568. AlphaScreen, biotin-AF4 peptide binding to FLAG-AF9. inhibition, % at 10 µM. 350,000 compounds, 0.47% hits. AID 651704;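 active = every replicate reaching a set inhibition limit, whatever the replicate mean, cut at about 25% in these data; inconclusive = mean inhibition reaches that limit but some replicates miss it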;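 also: 0% = plate neutral control median and 100% = total signal loss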
# FGF22 binding-2: binders of human FGF22 by thermal shift. shares compounds with FGF22 binding-1. recombinant FGF22 thermal shift, SYPRO orange fluorescence. thermal shift activity, °C (ΔTm) at 38 µM. 1,000 compounds, 2% hits;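 active = fitted rise in melting shift crosses a set limit at or below the top valid dose tested; inconclusive = flat fit at mid-level activity, or a poor quality fit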
# SYPRO no-protein: compound-only SYPRO artifact for FGF22 binders | shares compounds with FGF22 binding-1 | compound-only SYPRO orange thermal shift counter-screen, no protein | AC50, µM (top dose mostly 38 µM) | 1,000 compounds, 2% hits;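 active = rising signal whose fitted curve reaches the 0.54 level within the top valid dose, showing a melting point, actives reach about 13 µM in these data; inactive = the rest, including activity in the opposite direction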; also: value is where the raw curve crosses a fixed level and not half-maximal
# The depositor's hits bear a star; i = inactive; u = inconclusive; x = no result shown; ! = repeats disagree; [ ] = another dose, or the depositor's remark. Sampled rows, rich in hits. Any-hit rate of the full collection: about 4%.
SMILES,RAD52 anneal inh,FGF22 binding-1,DENV2 CPE rescue,ERAP1 inh,MLL AF4-AF9 inh,FGF22 binding-2,SYPRO no-protein
CN(C)C(=O)c1cccc(-c2cnc3c(NC=O)cc(-c4ccccc4Cl)cn23)c1,-10,-1,-1,-5,-1,x,x
CC1(C)OC(=O)C2=C(CC(CCc3ccccc3)OC2CCc2ccccc2)O1 (stereo not drawn),-27,0,4,-4,-1,x,x
O=C(C[C@H]1C[C@@H]2c3cc(NS(=O)(=O)c4ccc(F)cc4)ccc3O[C@@H]2[C@H](CO)O1)NCc1ccccc1F,-38,x,4,2,1,x,x
CNC[C@H]1Oc2ccc(NC(=O)Nc3ccc(OC)cc3)cc2C(=O)N([C@H](C)CO)C[C@@H]1C,-5,1.4*,9,-5,-1,0.098[42 µM],i
COCC(=O)N1C[C@@H]2[C@H](c3ccccc31)[C@H](CO)N2C(=O)c1ccccc1F,-2,1.7*,-1,1,0,-0.17[42 µM],i
O=C(C[C@H]1CC[C@@H]2[C@H](COC[C@@H](O)CN2C(=O)c2ccccc2F)O1)NCc1ccccc1,-10,x,15,-3,1,x,x
O=C(NCC1CC1)c1onc(CSc2ccc(F)cc2)c1C(=O)NCC1CC1,2,37*,-12,1,-8,-0.12,11µM*
O=C(N/N=C/c1c(O)ccc2ccccc12)c1[nH]ncc1Br,-44,1.3*,5,-3,5,-0.32,i
N#CCC(=O)Nc1ccc(C(=O)NCCc2c[nH]c3ccccc23)cc1,-30,1.4*,3,2,0,0.013,i
O=C(c1cccc(F)c1)N1C[C@@H]2[C@H](c3ccccc31)[C@H](CO)N2C(=O)C1CCCCC1,-14,66*,-14,-1,-4,-0.081[42 µM],i
C[C@@H]1CN([C@@H](C)CO)C(=O)c2cc(NS(C)(=O)=O)ccc2O[C@@H](C)CCCCO[C@H]1CN(C)S(=O)(=O)c1ccc(Cl)cc1,-20,0,2,1,0,x,x
CCCN(C)C[C@H]1OCCCC[C@@H](C)Oc2ccc(NC(=O)NC(C)C)cc2C(=O)N([C@@H](C)CO)C[C@H]1C,15,0,2,1,9,x,x
CC(C)CC#Cc1cnc2c(c1)C(=O)N([C@@H](C)CO)C[C@@H](C)[C@H](CN(C)C(=O)NC1CCCC1)O2,1,0,9,-1,-2,x,x
CCC(CC)CN1CCC(CN2C(=O)C(=O)NC[C@@H]2CC(C)C)CC1,-19,1.9*,5,-1,-1,x,i
COc1ccc(COCC23N=C4SCCCN4[C@H](c4ccccc4O2)[C@H]3COC(=O)c2ccccc2)cc1,-23,0,-4,-2,6,x,x
CNC(=O)C[C@@H]1CC[C@@H]2[C@H](COc3ccc(NC(=O)c4cccc(F)c4)cc3C(=O)N2C)O1,7,16*!,2,-1,-2,0,i
Cc1nc2ccc(C(=O)N/N=C/c3ccccc3O)cc2[nH]1,-11,1.5*,3,2,3,0.001,i
CO[C@@H]1CN(C)C(=O)c2ccc(NS(=O)(=O)c3cn(C)cn3)cc2OC[C@H](C)NC[C@@H]1C,1,0,10,x,0,x,x
COc1ccc(Cc2nnc(NS(=O)(=O)c3ccccc3)s2)cc1,-25,26*,5,9,-2,0.06,i
O=C(Nc1ccc(O)cc1)c1cccc(Oc2ccc([N+](=O)[O-])cc2)c1,-5,3.1*,11,-3,6,0.16,i
C[C@@H]1CCCCO[C@@H](CN(C)C(=O)CCCN(C)C)[C@H](C)CN([C@H](C)CO)C(=O)c2cc(NC(=O)Nc3ccc4c(c3)OCO4)ccc2O1,x,0,-3,x,x,x,x
O=C(NN=Cc1c[nH]c2ccccc12)NN=Cc1c[nH]c2ccccc12,-87,0,0,-2,6,x,x
COCC(=O)N1[C@H](CO)[C@H]2c3ccccc3NC[C@H]21,8,15*,32*,0,0,0.036,i
